Shown are actives, neighbours in structure and some others; about 10% of the full set was active somewhere.
NIH3T3 tox: kills NIH 3T3 cells. Potency, µM (highest dose often 96.7 µM), without a hit: top-dose activity change, negative = cytotoxicity, actives largely listed as inhibitors. NIH 3T3 viability, CellTiter-Glo ATP luminescence, 48-72 h. 94,000 tested, 4.3% active. AID 1345082; note: nearly all actives have a fitted effect of over 55% in size
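Cytotoxicity was measured by CellTiter-Glo ATP luminescence after 48 or 72 h compound exposure at 37 °C. Mouse NIH 3T3 fibroblasts were seeded at 400 cells/well and dosed by 23 nL pin transfer.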
hNpr1 antagonist: blocks ANP-stimulated signaling of human Npr1 receptor | P16066 | HEK293 hNpr1 GloSensor cGMP, ANP-stimulated luminescence | Potency, µM (series often up to 46.3 µM), without a hit: at the top dose activity change, negative = inhibition, most hits filed as inhibitors | 76,000 tested, 1.6% active; calls by dose curve; note: nearly all actives have a fitted effect of over 60% in size
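Compound pre-incubated 30 min at room temperature on GloSensor-loaded HEK293 cells stably carrying hNpr1 and the pGS-40F cGMP biosensor. Stimulation uses hNppA at 0.1 nM final; luminescence is taken at baseline and 20 min post-agonist.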
HEK293 tox: kills HEK 293 cells; HEK 293 viability, ATP luminescence (CellTiter-Glo), 48-72 h; 94,000 tested, 6.6% active; Potency, µM (titrated, usually from 115 µM), for the others: at the top dose activity change, negative = cytotoxicity, most hits filed as inhibitors; note: nearly all actives have a fitted effect of over 60% in size
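HEK 293 seeded at 250 cells/well receive compound via pintool. After 48 or 72 hr at 37 degree Celsius, 5% CO2 and 95% humidity, CellTiter-Glo is dispensed and luminescence read following 10 min at room temperature.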
Luciferase inh: blocks purified firefly luciferase enzyme activity; P08659; purified P. pyralis luciferase, luminescence, biochemical; AID 1347043; 76,000 tested, 2.5% active; Potency, µM (top dose mostly 115 µM), actives largely listed as inhibitors; note: nearly all actives have a fitted effect of over 65% in size
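Luminescence read by CCD imager after adding enzyme (10nM final) to wells holding compound, titrated in qHTS. Substrates 10uM each D-luciferin and ATP; buffer 50mM Tris acetate pH 7.5, 10mM Mg acetate, Tween-20, BSA.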
GPT2 inhibitor: inhibitors of human GPT2 alanine aminotransferase. Recombinant GPT2, coupled pyruvate oxidase/HRP Amplex Red fluorescence. 100,000 tested, 0.25% active. Potency, µM (doses to about 57.7 µM), for the others: at the highest dose activity change, negative = inhibition, hits mostly inhibitors. Q8TD30; note: nearly all actives have a fitted effect of over 60% in size
Target sequence (Q8TD30 whole entry, looked up): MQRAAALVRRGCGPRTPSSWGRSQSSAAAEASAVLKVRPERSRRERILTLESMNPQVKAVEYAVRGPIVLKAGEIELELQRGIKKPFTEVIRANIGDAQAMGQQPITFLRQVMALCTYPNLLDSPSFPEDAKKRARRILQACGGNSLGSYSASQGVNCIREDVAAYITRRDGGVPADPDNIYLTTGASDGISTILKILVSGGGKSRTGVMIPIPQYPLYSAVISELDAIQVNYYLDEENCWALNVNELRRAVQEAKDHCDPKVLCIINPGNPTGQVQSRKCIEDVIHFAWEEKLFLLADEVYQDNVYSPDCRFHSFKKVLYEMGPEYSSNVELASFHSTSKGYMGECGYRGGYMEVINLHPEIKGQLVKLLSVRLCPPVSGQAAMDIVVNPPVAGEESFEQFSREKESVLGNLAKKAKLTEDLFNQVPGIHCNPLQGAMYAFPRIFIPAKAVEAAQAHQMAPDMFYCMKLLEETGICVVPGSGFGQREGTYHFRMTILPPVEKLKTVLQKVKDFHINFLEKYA
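Inhibition is scored from Amplex Red fluorescence generated when pyruvate oxidase and HRP act on pyruvate released by GPT2. Reactions contain 10ng/uL enzyme, 250uM a-KG and 2mM L-alanine and run 30 min at room temperature.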
* hit, by the source's call; i = inactive; ? = inconclusive; . = no result shown; [ ] = another dose, or the depositor's remark. Unless noted, calls come from the whole dose curve; as a rule, active = well fitted curve in the direction sought with a large enough effect; inconclusive = small, poorly fitted or top-dose-only effect, or another doubt; inactive = no such curve, though single readings can be large; an effect the other way counts as inactive or inconclusive. % is set by controls: 0 for no effect and ±100 for the full control effect; potency is the fitted concentration of half-maximal effect.

SMILES	NIH3T3 tox	hNpr1 antagonist	HEK293 tox	Luciferase inh	GPT2 inhibitor
CC(C)(C)c1ccc(-c2cn(C[C@H]3CC4CCN3C[C@@H]4C(=O)Nc3ccccc3)nn2)cc1 (stereo not given in full)	28µM*	1%	28µM*	?	-11%
Cc1nc(-c2ccc(F)cc2)cc([C@H]2CN3CC[C@H]2C[C@@H]3CNC(=O)Nc2cccc(C#N)c2)n1	22µM*	-15%	?	i	-10%
COc1cc2c(cc1Oc1ccccc1)NC(=O)C21CCN(Cc2cccnc2)CC1	?	-22%[70.6 µM]	89µM*	i	-2%[88.5 µM]
CC[C@H]1CN2CC[C@H]1C[C@@H]2CNCc1ccc(C(F)(F)F)cc1	89µM*	-1%[70.6 µM]	?	i	?
COc1ccccc1-c1cc([C@H]2CN3CC[C@H]2C[C@@H]3COC(=O)NC2CCCCC2)nc(C)n1	?	-2%	11µM*	i	-31%
Cc1ccccc1C(=O)N1CCC2(CC1)c1nccn1-c1ccccc1CN2CC(C)C	?	-26%	45µM*	i	i
CN(Cc1ccccc1)C[C@H]1CN2CC[C@H]1C[C@@H]2CNC(=O)Nc1ccccc1	100µM*	5%[70.6 µM]	100µM*	i	-6%[88.5 µM]
CCOC(=O)[C@H]1CN(C(=O)Nc2ccc3c(c2)OCO3)[C@]2(C)C(=O)N(CC3CC3)c3ccccc3[C@H]12	?	.	35µM*	.	i
c1ccc(C2CNC2)cc1	i	.	i	.	-18%[88.5 µM]
C/C=C(/C)C1C=CC2CC(C)CC(C)C2C1/C(O)=C1\C(=O)NC(CC(C)(O)C(=O)O)C1=O (stereo not given)	.	.	.	.	i
Cc1nc(-c2ccc(N(C)C)cc2)cc([C@H]2CN3CC[C@H]2C[C@@H]3CNC(=O)C(C)(C)C)n1	89µM*	1%[70.6 µM]	56µM*	i	i
CN1CCN2C(=O)N(Cc3cccnc3)C[C@H]2C1	-5%[174 µM]	0%[70.6 µM]	-17%[230 µM]	i	i
Cn1nc(-c2ccc(F)cc2)cc1[C@H]1CN2CC[C@H]1C[C@@H]2CNC(=O)NCc1ccccc1	?	-16%	25µM*	i	i
O=C(Nc1ccc2n(c1=O)C[C@H]1C[C@@H]2CN(CC2CCCCC2)C1)C1CCCCC1	?	-22%[70.6 µM]	56µM*	i	?
CC(=O)NC[C@H]1C[C@@H]2CCN1C[C@@H]2c1cc(-c2cccs2)nc(C)n1	?	-14%[70.6 µM]	?	i	-20%[88.5 µM]
COc1cc2c(cc1OCc1ccccc1)N(C(=O)c1ccncc1)CC21CCN(C)CC1	-26%	1%	?	i	4%
CC(=O)C1CCC2C3CCC4C[C@@H](O)CCC4(C)C3CCC12C (stereo not given in full)	.	.	.	.	i
CC[C@H]1CN2CC[C@H]1C[C@@H]2CNC(=O)Nc1ccc(Oc2ccccc2)cc1	28µM*	-8%[70.6 µM]	25µM*	i	?
OC(CNc1ccccc1)Cn1c2ccc(Br)cc2c2cc(Br)ccc21 (stereo not given)	.	.	.	.	0%
Fc1cc(F)c2c(c1)[C@H]1C=CC[C@H]1C(c1cccnc1)N2 (stereo not given in full)	.	.	.	.	-18%
C=C[C@H]1CN2CC[C@H]1C[C@@H]2CNCc1cccc(Cl)c1	?	-14%[70.6 µM]	?	i	i
COc1cc2c(cc1Oc1cccc(N(C)C)c1)NC(=O)C21CCN(c2ncc(F)cn2)CC1	?	-19%	-18%	i	-9%
COc1ccc(-c2cc([C@H]3CN4CC[C@H]3C[C@@H]4CNS(=O)(=O)c3ccccc3)n(C)n2)cc1OC	?	-2%	?	i	i
O=C(O)c1cn(C2CCCCCC2)nn1	-20%	1%	-5%	i	-47%
C=C[C@H]1CN2CC[C@H]1C[C@@H]2CNC(=O)c1ccc(N(C)C)cc1	-21%[174 µM]	6%[70.6 µM]	?	i	i
SMILES	NIH3T3 tox	hNpr1 antagonist	HEK293 tox	Luciferase inh	GPT2 inhibitor
CCC(CC)c1cc([C@H]2CN3CC[C@H]2C[C@@H]3CNC(=O)Cc2cccs2)nc(-c2ccncc2)n1	28µM*	?	40µM*	i	-4%
COc1ccccc1NC(=O)Nc1ccc2n(c1=O)C[C@H]1C[C@@H]2CN(C2CCOCC2)C1	-24%	-12%	?	i	?
O=C1NC2(CCN(Cc3cccnc3)C2)COc2ccccc21 (stereo not given)	35µM*	6%[70.6 µM]	79µM*	i	i
CC(=O)Nc1ccc(S(=O)(=O)N2C[C@@H]3C[C@H](C2)c2c(-c4cccs4)ccc(=O)n2C3)cc1	-22%	-4%	-2%	i	-16%
O=C(NC[C@H]1C[C@@H]2CCN1C[C@@H]2CN1CCCCC1)c1ccco1	-32%[174 µM]	-9%[70.6 µM]	-14%[172 µM]	i	3%[88.5 µM]
Cc1nc(-c2ccc(C(F)(F)F)cc2)cc([C@H]2CN3CC[C@H]2C[C@@H]3CNC(=O)N2CCOCC2)n1	?	2%	?	i	-12%
C=CC(C)(C)c1[nH]c2cccc3c2c1C[C@@H]1[C@@H]3[C@@H](OC(C)=O)[C@H](C)CN1C	.	.	.	.	i
COc1ccc(NC(=O)NC[C@H]2C[C@@H]3CCN2C[C@@H]3c2cc(-c3ccccc3)nn2C)cc1	?	-6%	28µM*	i	4%
Cn1nc(-c2ccc3ccccc3c2)cc1[C@H]1CN2CC[C@H]1C[C@@H]2CNS(=O)(=O)c1ccccc1	?	-24%	25µM*	?	-8%
COc1ccc(S(=O)(=O)NC[C@H]2C[C@@H]3CCN2C[C@@H]3CN2CCc3ccccc32)cc1	40µM*	2%[70.6 µM]	28µM*	i	-18%[88.5 µM]
COc1cc2c(cc1OCC1CC1)NC(=O)C21CCN(CCC(C)C)CC1	?	3%[70.6 µM]	-28%[172 µM]	i	i
O=S(=O)(NC[C@H]1C[C@@H]2CCN1C[C@@H]2CN1CCc2ccccc2C1)c1ccc(Cl)cc1	22µM*	4%	22µM*	i	1%
C=C[C@H]1CN2CC[C@H]1C[C@@H]2CNCc1ccc(SC)cc1	?	-5%[70.6 µM]	89µM*	i	-24%[88.5 µM]
Cc1nc(-c2cccs2)cc([C@H]2CN3CC[C@H]2C[C@@H]3COC(=O)Nc2ccc(C(C)C)cc2)n1	8.9µM*	?	5.6µM*	?	-11%
COc1ncccc1-c1cnc2[nH]cc(CC(=O)N3CCN(C)CC3)c2c1	?	3%[70.6 µM]	-25%[172 µM]	i	i
CC[C@H]1CN2CC[C@H]1C[C@@H]2CNC(=O)Nc1ccccc1	1%[230 µM]	3%[70.6 µM]	i	i	i
COc1ccccc1NC(=O)Nc1ccc2n(c1=O)C[C@H]1C[C@@H]2CN(C(=O)C(=O)O)C1	0%[174 µM]	-1%[70.6 µM]	-1%[172 µM]	i	i
CCOC(=O)[C@H]1CN(C(=O)OCC(C)(C)C)[C@]2(C)C(=O)N(C)c3ccccc3[C@H]12	?	.	-26%[57.5 µM]	.	?

Compound activity from PubChem BioAssay.
